A short description of test [1]: viability loss in pontine glioma line – cell-based, SU-DIPG-XXV, MIPE5.0, CellTiter-Glo, qHTS, dose response (AID 1347065; cut-off not given, nearly all actives have AC50 up to about 26 µM;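 further: cells exposed to compound for 48 hours before ATP readout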). The note with it: CellTiter-Glo ATP luminescence. (In general: Cellular ATP, detected with luciferase, serves as a proxy for viable cell number.)
Test [2] in a line: SU-DIPG-VI glioma cell viability, MIPE4.0 library, CellTiter-Glo luminescence, qHTS (AID 1347066; cut-off not given, nearly all actives have AC50 up to about 30 µM;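 further: cells exposed to compound for 48 hours before readout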). The conditions noted are these: CellTiter-Glo ATP luminescence.
Test [3] in a line: JHH-DIPG-1 glioma cell viability, MIPE5.0 library, CellTiter-Glo luminescence, qHTS (AID 1347067; cut-off not given, nearly all actives have AC50 up to about 26 µM;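 further: cells exposed to compound for 48 hours before readout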). The note with it: JHH-DIPG-1 glioma viability, CellTiter-Glo ATP luminescence.
Test [4] is described as follows: SU-DIPG-XXV glioma cell viability, MIPE5.0 library, qHTS (AID 1347068; cut-off not given, nearly all actives have IC50 up to about 30 µM;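 on IC50: cells exposed to compound for 48 hours before viability readout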). On the technique in general: Quantitative high-throughput screening tests each substance at several concentrations.
Test [5] in a line: modifiers of HSF1 nuclear foci, imaging, Selleck Cancer Library (AID 1347162; in the data active means plate-normalised HSF1 focus index below about 0.46). The conditions noted are these: human cells, at 10 µM; SSMD: measured here: HSF1 foci SSMD mean; cell count: measured here: cell number; plate-normalised HSF1 focus index: stronger effect = lower value.
Test [6] can be described thus: survival rescue of mitochondrial mutant cells in low glucose, primary screen, MELAS cybrids, Rieske KO mouse fibroblasts, CellTiter-Glo (AID 1508586;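 active means mean z-score across replicates of 1.96 or higher in either the MELAS or the Rieske mutant cell line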;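 further: z relative to plate mean and SD of compound and empty wells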).
Test [7] deals with NAD(+) hydrolase SARM1 (Homo sapiens) (UniProt Q6SZW1). Nature of the test: SARM1 TIR NADase inhibitors, cell lysate, NAD-Glo luminescence (AID 1508614;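 active means compound whose remaining NAD level is above about 45 nM, limit read from the data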). The conditions noted are these: SAM-TIR HEK293T lysate NADase, at 1 µM, stronger effect = higher value.
NAD(+) hydrolase SARM1 (Homo sapiens), sequence (Q6SZW1 whole entry, looked up, the tested form may be a part): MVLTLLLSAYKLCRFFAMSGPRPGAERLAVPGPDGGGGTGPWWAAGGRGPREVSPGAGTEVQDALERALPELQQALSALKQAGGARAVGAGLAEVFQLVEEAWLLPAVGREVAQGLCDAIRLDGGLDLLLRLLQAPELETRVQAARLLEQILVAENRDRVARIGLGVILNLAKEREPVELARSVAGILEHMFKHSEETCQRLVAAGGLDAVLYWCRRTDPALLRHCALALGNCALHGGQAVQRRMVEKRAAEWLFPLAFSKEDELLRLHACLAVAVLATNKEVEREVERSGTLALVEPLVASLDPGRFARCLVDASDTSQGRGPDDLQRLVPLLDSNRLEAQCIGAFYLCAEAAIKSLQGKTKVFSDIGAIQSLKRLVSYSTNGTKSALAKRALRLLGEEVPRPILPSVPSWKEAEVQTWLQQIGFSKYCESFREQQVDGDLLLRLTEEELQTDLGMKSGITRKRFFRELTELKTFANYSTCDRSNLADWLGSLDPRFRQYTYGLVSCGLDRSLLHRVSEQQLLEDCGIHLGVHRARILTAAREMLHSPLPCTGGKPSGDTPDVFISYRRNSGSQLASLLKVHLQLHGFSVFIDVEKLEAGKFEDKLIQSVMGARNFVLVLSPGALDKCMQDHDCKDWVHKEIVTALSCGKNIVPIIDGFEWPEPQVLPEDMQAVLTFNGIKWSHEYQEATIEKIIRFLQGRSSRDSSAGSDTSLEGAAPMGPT
Test [8] deals with Mitogen-activated protein kinase 7 (Homo sapiens) (UniProt Q13164). Nature of the test: ERK5 transactivation activators in reporter cells, primary screen, cell-based, HTS (AID 1508626;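 active means luciferase signal above three times the same-plate solvent-only control wells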;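 further: luciferase driven by Gal4-ERK5 fusion binding five Gal4 sites before minimal TATA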). The note with it: HeLa Gal4-ERK5 transactivation, 18 h, at 5 µM, stronger effect = higher value.
Mitogen-activated protein kinase 7 (Homo sapiens), sequence (Q13164 whole entry, looked up, the tested form may be a part): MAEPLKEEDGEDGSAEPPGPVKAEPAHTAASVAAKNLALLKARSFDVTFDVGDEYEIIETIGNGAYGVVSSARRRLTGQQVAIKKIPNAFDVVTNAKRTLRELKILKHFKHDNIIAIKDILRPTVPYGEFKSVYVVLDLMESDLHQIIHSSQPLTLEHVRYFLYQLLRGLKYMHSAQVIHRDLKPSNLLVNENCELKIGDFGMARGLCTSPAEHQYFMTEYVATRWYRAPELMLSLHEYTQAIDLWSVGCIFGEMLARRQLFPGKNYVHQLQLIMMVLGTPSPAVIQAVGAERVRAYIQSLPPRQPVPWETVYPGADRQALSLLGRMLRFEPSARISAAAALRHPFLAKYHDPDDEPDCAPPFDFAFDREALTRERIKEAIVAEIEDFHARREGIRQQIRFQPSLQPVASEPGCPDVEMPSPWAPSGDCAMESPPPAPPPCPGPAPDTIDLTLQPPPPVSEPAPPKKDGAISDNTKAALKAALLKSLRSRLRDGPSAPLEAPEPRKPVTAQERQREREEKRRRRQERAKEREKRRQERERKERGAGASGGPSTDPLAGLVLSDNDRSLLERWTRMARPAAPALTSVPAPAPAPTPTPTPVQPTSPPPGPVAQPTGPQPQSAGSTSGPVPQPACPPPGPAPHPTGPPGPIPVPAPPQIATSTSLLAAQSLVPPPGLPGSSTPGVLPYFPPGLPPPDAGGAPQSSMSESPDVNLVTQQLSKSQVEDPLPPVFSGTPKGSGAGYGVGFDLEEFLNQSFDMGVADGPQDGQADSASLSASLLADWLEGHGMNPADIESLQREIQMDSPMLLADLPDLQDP
Test [9] in a line: viability rescue of complex I mutant cybrids, primary screen, cell-based, galactose medium, ATP luminescence (AID 1645843;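 active means z-score of at least 1.8 in each of two replicates, scored against plate mean and spread of sample wells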;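 further: positive z means more ATP and so rescue of galactose-driven cybrid death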). The conditions noted are these: complex I mutant cybrid cells, 72 h, stronger effect = higher value.
A short description of test [10]: sensitizers of A549 cells to miR-34 induction, primary screen, imaging, A549 dox-inducible miR-34, nuclei and caspase counts (AID 1347080;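 active means compounds whose cell count with miR-34 switched on is under 0.7 times the count with it off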). The conditions noted are these: A549 miR-34 inducible, Hoechst nuclei count, 48 h.
Test [11] in a line: ovarian cancer cell viability with rucaparib, profiling panel, oncology-focused library, rucaparib conditional (AID 1508598). The conditions noted are these: patient-derived ovarian cancer cells, CellTiter-Glo viability, 144 h, stronger effect = lower value.
Where [12] appears, read: MELAS cybrid survival, CellTiter-Glo 48 h, stronger effect = higher value.
The mark [13] stands for this setting: Rieske KO mouse fibroblast survival, CellTiter-Glo 72 h.

Values joined by “and” are separate entries in the source; they are usually repeats but may differ in a detail not shown here. Equal values may be shown once. Results filed as inconclusive are left out. Some compounds were tested as several samples or in several runs, with calls that do not always agree. Active and inactive are the calls of the source.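 How the source made its calls, unless noted: active means normalized viability below 100% at a tested concentration; inactive means the rest.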

By AC50 is commonly meant the midpoint of the concentration-response curve, whichever way the signal moves. A word on the IC50: it is the concentration needed to halve the response being measured. For the compound `COc1cccc2c1C(=O)c1c(O)c3c(c(O)c1C2=O)C[C@@](O)(C(=O)CO)C[C@@H]3O[C@H]1C[C@H](N)[C@H](O)[C@H](C)O1`, the AC50 in [1] was 1180 nM (active); in test [2], 2350 nM (active); in test [3], 1050 nM (active). In addition, the IC50 in test [4] was 7420 nM (active). This compound came in with an SSMD in test [5] of -18.3. In addition, in test [5], the cell count stood at 7010. Besides, in test [5], the plate-normalised HSF1 focus index is 0.0593 (active). Also, the z-score is 0.616 (inactive) and 7.1 (active) in test [6] (setting [12]); -1.64 and -0.526 in [6] (setting [13]); -0.63 (inactive) and -2.04 (inactive) in test [9]. For the same compound, the remaining NAD in [7] is 10 nM (inactive). Moreover, in test [8], the luciferase signal is 32 AU (inactive).

As for `CC(=O)N(O)CCCCCNC(=O)CCC(=O)N(O)CCCCCNC(=O)CCC(=O)N(O)CCCCCN`, in [1], the AC50 is 13200 nM (active). Besides, the compound was called inactive in test [4]. Besides, the fold change was 0.985 (inactive) and 0.882 (inactive) and 0.874 (inactive) in test [10] (stronger effect = lower value, cell number ratio, induced over uninduced); 1.2 and 0.413 and 4.36 in [10] (measured here: relative caspase fold change +Dox/-Dox). Also, the cell count in test [10] (measured here: total cells with miR-34 induction, stronger effect = lower value) is 4610 and 9190 and 10300; in test [10] (measured here: total cells without miR-34 induction), 4680 and 10400 and 11800. The z-score is -0.752 (inactive) and -0.803 (inactive) in test [6] (setting [12]); -0.313 and -1.18 in test [6] (setting [13]); 0.76 (inactive) in test [9]. Besides, the remaining NAD in test [7] is 10 nM (inactive). Besides, the luciferase signal in test [8] was 40 AU (inactive).

Take `CC/C(=C(/CC)c1ccc(O)cc1)c1ccc(O)cc1`: the outcome in test [1] and in test [4] was inactive. Besides, the z-score in [6] (setting [12]) was 0.343 (inactive) and 0.665 (inactive); in test [6] (setting [13]) it was -0.0589 and -0.544; in test [9] it was -0.645 (inactive). In [7], the remaining NAD is 10 nM (inactive). For the same compound, in [8], the luciferase signal is 56 AU (inactive).

What is called viability is a read-out of living cells in per cent, often relative to untreated cells. Turning to `CCC(C)n1ncn(-c2ccc(N3CCN(c4ccc(OC[C@H]5CO[C@](Cn6cncn6)(c6ccc(Cl)cc6Cl)O5)cc4)CC3)cc2)c1=O` (some centres undefined), the compound was classed as inactive in [2], in [3] and in test [4]. For the same compound, the SSMD in test [5] stood at 2.18. The compound also yielded a cell count in test [5] of 6750. Besides, the plate-normalised HSF1 focus index in test [5] is 1.11 (inactive). The viability in test [11] (at 0.000305 µM, OCI-C5x cells, with rucaparib 10 µM, 100% = cells with rucaparib alone) is 118% (inactive); in [11] (at 0.000305 µM, OCI-C5x cells, without rucaparib), 110% (inactive); in [11] (at 0.000305 µM, OCI-P5x cells, with rucaparib 20 µM, 100% = cells with rucaparib alone), 90.3% (active); in [11] (at 0.000305 µM, OCI-P5x cells, without rucaparib), 83% (active); in test [11] (at 0.00122 µM, OCI-C5x cells, with rucaparib 10 µM, 100% = cells with rucaparib alone), 118% (inactive); in test [11] (at 0.00122 µM, OCI-C5x cells, without rucaparib), 100% (inactive). Besides, the viability in test [11] (at 0.00122 µM, OCI-P5x cells, with rucaparib 20 µM, 100% = cells with rucaparib alone) was 93.4% (active); in test [11] (at 0.00122 µM, OCI-P5x cells, without rucaparib), 81.8% (active); in test [11] (at 0.00488 µM, OCI-C5x cells, with rucaparib 10 µM, 100% = cells with rucaparib alone), 122% (inactive); in [11] (at 0.00488 µM, OCI-C5x cells, without rucaparib), 105% (inactive); in [11] (at 0.00488 µM, OCI-P5x cells, with rucaparib 20 µM, 100% = cells with rucaparib alone) it was 95.6% (active); in test [11] (at 0.00488 µM, OCI-P5x cells, without rucaparib), 90.8% (active). The viability in test [11] (at 0.0195 µM, OCI-C5x cells, with rucaparib 10 µM, 100% = cells with rucaparib alone) was 127% (inactive); in [11] (at 0.0195 µM, OCI-C5x cells, without rucaparib), 116% (inactive); in test [11] (at 0.0195 µM, OCI-P5x cells, with rucaparib 20 µM, 100% = cells with rucaparib alone), 96.2% (active); in test [11] (at 0.0195 µM, OCI-P5x cells, without rucaparib) it was 89.4% (active); in [11] (at 0.0781 µM, OCI-C5x cells, with rucaparib 10 µM, 100% = cells with rucaparib alone) it was 126% (inactive); in [11] (at 0.0781 µM, OCI-C5x cells, without rucaparib) it was 119% (inactive). Besides, the viability in [11] (at 0.0781 µM, OCI-P5x cells, with rucaparib 20 µM, 100% = cells with rucaparib alone) is 96.6% (active); in test [11] (at 0.0781 µM, OCI-P5x cells, without rucaparib) it was 95.1% (active); in [11] (at 0.313 µM, OCI-C5x cells, with rucaparib 10 µM, 100% = cells with rucaparib alone), 131% (inactive); in test [11] (at 0.313 µM, OCI-C5x cells, without rucaparib) it was 118% (inactive); in test [11] (at 0.313 µM, OCI-P5x cells, with rucaparib 20 µM, 100% = cells with rucaparib alone) it was 98.6% (active); in [11] (at 0.313 µM, OCI-P5x cells, without rucaparib), 95.8% (active). In addition, the viability in test [11] (at 1.25 µM, OCI-C5x cells, with rucaparib 10 µM, 100% = cells with rucaparib alone) was 131% (inactive); in test [11] (at 1.25 µM, OCI-C5x cells, without rucaparib), 126% (inactive); in test [11] (at 1.25 µM, OCI-P5x cells, with rucaparib 20 µM, 100% = cells with rucaparib alone), 93.3% (active); in test [11] (at 1.25 µM, OCI-P5x cells, without rucaparib), 94.8% (active); in test [11] (at 5 µM, OCI-C5x cells, with rucaparib 10 µM, 100% = cells with rucaparib alone), 135% (inactive); in [11] (at 5 µM, OCI-C5x cells, without rucaparib), 123% (inactive). The viability was 92.7% (active) in test [11] (at 5 µM, OCI-P5x cells, with rucaparib 20 µM, 100% = cells with rucaparib alone) and 94.9% (active) in test [11] (at 5 µM, OCI-P5x cells, without rucaparib). In addition, the remaining NAD in [7] was 10 nM (inactive).

Source of the values: PubChem BioAssay.
